About 83,000 compounds went through this panel and 20% of them were active in at least one assay; those are over-represented in the sample as a whole.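 Method: cells in 96-well plates; compound added at one concentration; 48 h incubation; percent growth measured; values under 10 scored active.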 The source made the active and inactive calls.

This assay relates to NCI-H322M lung. Description: NCI-60 one-dose screen, 48 h (100 = growth as untreated, 0 = no growth, -100 = all killed). Particulars: 10 µM unless noted. On the procedure: Growth inhibition of the NCI-H322M human Non-Small Cell Lung tumor cell line is measured as a screen for anti-cancer activity. Cells are grown in 96 well plates and exposed to the test compound for 48 hours. Compounds are tested at a single concentration, which is 10^-5 M for most compounds. The reported endpoint is percent growth (GI% or GIPRCNT), where numbers from 0 - 100% represent growth inhibition, and numbers from -100% - 0 represent cell death. For example, a value of 40 represents 60% growth inhibition. A value of 0 means no net growth occurred over the course of the experiment. A value of -40 indicates 40% of cells at the beginning of the experiment died by the end of the experiment. A value of -100 means all cells are dead at the end of the experiment.
NCI-60 Human Tumor Cell Lines Screen was performed using the standard one-dose NCI protocol, which is described in more detail at https://dtp.cancer.gov/discovery_development/nci-60/default.htm.
Compounds with GIPRCNT values below 10 were considered active. Activity score was based on GIPRCNT using the following formula: […]
Score is 0 for GIPRCNT values of 100 or above, 50 for GIPRCNT values of 0, and 100 for GIPRCNT values of -100.
With `CCCCCC(=O)OCc1ccc(Cl)c(Cl)c1`, the growth is 96.3% (inactive).

`CN1CCN(CCOc2cc(OC3CCOCC3)c3c(Nc4c(Cl)ccc5c4OCO5)ncnc3c2)CC1`: the growth is 2.76% (active).

For the molecule `Cc1ccc(-n2nc(C(C)(C)C)cc2NC(=O)NCc2cc(F)ccc2Oc2ccc3c(cnn3CCO)c2)cc1`, the growth was 21.6% (inactive).

`C[C@@H](Nc1cc(F)cc(F)c1)c1cc(C(=O)N(C)C)cc2c(=O)cc(N3CCOCC3)oc12`: the growth is 31.5% (inactive).

As for `CCCCCCC1(/C=N/NC(N)=O)NC(=O)NC1=O` (stereo not given), the growth was 102% (inactive).

Take `[2H]C1([2H])[C@H](C)O[C@H](C)C([2H])([2H])N1c1ccc(NC(=O)c2cccc(-c3ccc(OC(F)(F)F)cc3)c2C)cn1`: the growth is 83.4% (inactive).

With `O=C1NC(=O)C(c2cnc3ccccn23)=C1c1cn2c3c(cc(F)cc13)CN(C(=O)N1CCCCC1)CC2`, the growth was 72% (inactive).

Take `NC1(C(=O)N[C@@H](CCO)c2ccc(Cl)cc2)CCN(c2ncnc3[nH]ccc23)CC1`: the growth is 55% (inactive).

As for `N#Cc1c(-c2ccc(C(F)(F)F)cc2)c(F)c(NCCC2CCC(O)C2)n2c1nc1ccccc12` (stereo not given), the growth was 58.5% (inactive).

With `CS(=O)(=O)N1CCN(Cc2cc3nc(-c4cccc5[nH]ncc45)nc(N4CCOCC4)c3s2)CC1`, the growth was -6.73% (active).

Consider `c1ccc2c(c1)CCN(NCCN1CCCC1)C2`, for which the growth is 98.2% (inactive).

As to `Cc1csc(-c2nnc(Nc3ccc(Oc4ncccc4-c4ccnc(N)n4)cc3)c3ccccc23)c1`, the growth was 30.5% (inactive).

In the case of `C[C@@]1(C(=O)Nc2ccc(F)nc2)CCCN1c1nc(Nc2cc(C3CC3)[nH]n2)c2cccn2n1`, the growth is 15.3% (inactive).

In the case of `CN1CCN(CCCOc2cccc3nc(Nc4ccc(Cl)c(C(F)(F)F)c4)ccc23)CC1`, the growth was 15.9% (inactive).

Regarding `Nc1ncnc2c1c(-c1cccc(OCc3ccccc3)c1)cn2C1CC(CN2CCC2)C1` (stereo not given), the growth is 42.9% (inactive).

Take `COc1cc(NCCCN)c2ncccc2c1`: the growth was 82.9% (inactive).

Consider `COC(=O)Nc1nc2ccc(C(=O)c3ccc(N(C)C4COC4)cc3)cc2[nH]1`, for which the growth is 48.3% (inactive).

Turning to `COc1ccc(C(=O)N2c3ccccc3Sc3ccccc32)c(F)c1`, the growth is 44.2% (inactive).

On to `COc1cc2c(cc1OCCCCN1CCN(CC(=O)Nc3ccc(Cl)cc3C(=O)c3ccccc3Cl)CC1)N=CC1CCCN1C2=O` (stereo not given), for which the growth was -64% (active).

Regarding `Cc1ccc(C(=O)Nc2ccc(CN3CCN(C)CC3)c(C(F)(F)F)c2)cc1C#Cc1cnc2cccnn12`, the growth is -98.8% (active).

As to `O=C(Cn1cncn1)Nc1ccc(-c2nc3ccccc3s2)cc1`, the growth is 101% (inactive).

Take `COc1cc2nc(Nc3cccc(Cl)c3)nc(N)c2cc1OC`: the growth is 89.7% (inactive).

`CN1CCN(c2nc(NCCNc3ccnc4cc(Cl)ccc34)c3ccccc3n2)CC1`: the growth is 21.3% (inactive).

As to `CNC(=O)c1ccccc1Nc1nc(Nc2ccc3c(c2OC)CCC[C@H](N2CCN(CCO)CC2)C3)ncc1Cl`, the growth was 5.21% (active).

In the case of `CCN(CC)c1cc2oc3cc(N)cc(=N)c-3nc2cc1C`, the growth was 91.7% (inactive).

Turning to `CCc1nc2cc(/C=C/C(=O)NO)c(F)cc2c(=O)n1CCc1ccccc1`, the growth was 20.5% (inactive).

For the molecule `Cc1cc(C(=O)NOCCO)c(Nc2ccc(I)cc2F)n(C)c1=O`, the growth is 19.8% (inactive).

`Cc1ccccc1N1C(c2ccccc2)=NNC12C=CC(=O)C=C2Cl` (stereo not given): the growth is 95.4% (inactive).

Take `CNC(=O)c1cc(Oc2cccc3nc(Nc4ccc(Cl)c(F)c4)ccc23)ccn1`: the growth was 78.8% (inactive).

`COc1ccc(C2CC(=O)c3c(O)c(OC)c(OC)c(OC)c3O2)cc1O` (stereo not given): the growth is 44.3% (inactive).

Turning to `COc1ccc(S(=O)(=O)N(C(C)=O)c2ccccc2/C=C/c2cc[n+]([O-])cc2)cc1`, the growth was 39.2% (inactive).

Consider `COc1cc2c(cc1O)c(=O)n(CCN(C)C)c1c3cc4c(cc3ncc21)OCO4`, for which the growth was -5.9% (active).

On to `COc1cc(-c2nc(C(=O)Nc3ccc(C)cc3)nn2-c2ccc(F)c(F)c2)cc(OC)c1OC`, for which the growth was 96% (inactive).

Consider `C[C@@H]1COC(Nc2ccc3ncnc(Nc4ccc(OCc5nccs5)c(Cl)c4)c3c2)=N1`, for which the growth was 20.1% (inactive).

`COc1cc2c(c(OC)c1)C1c3ccccc3NC(=O)N1CC2` (stereo not given): the growth was 34.9% (inactive).

Regarding `CCNC(=O)Nc1nc2ccc(Oc3ccnc(C(=O)NC)c3)cc2s1`, the growth is 102% (inactive).

Turning to `COc1cnc2c(c1)C(=O)c1c-2n(CCCNC2=NCCS2)c(=O)c2cc(Cl)ccc12`, the growth was -43.9% (active).

Take `COC(=O)[C@]12CC[C@@H](C)[C@H](C)[C@@H]1C1=CC[C@@H]3[C@@]4(C)C[C@@H](OC(=O)/C=C/c5ccccc5)[C@H](O)[C@@](C)(CO)[C@@H]4[C@H](O)C[C@@]3(C)[C@]1(C)CC2`: the growth was 37.9% (inactive).

Take `CN(C)CCn1c(=O)c2c3cc4c(cc3n(CCN(C)C)c2c2ccc(Cl)cc21)OCO4`: the growth is 49.1% (inactive).

As to `COC(=O)[C@@H](NC(=O)[C@@H](OC)[C@@H]1Cc2cc3cc(OC4CC(OC5CC(O)C(O)C(C)O5)C(O)C(C)O4)c(C)c(O)c3c(O)c2C(=O)[C@H]1OC1CC(OC2CC(OC3CC(C)(O)C(O)C(C)O3)C(O)C(C)O2)C(O)C(C)O1)C(C)C` (stereo not given in full), the growth is 24.8% (inactive).

Source of the values: PubChem BioAssay (NCI).
